A selection: hits, their analogues and other compounds. The true share with any hit is near 3%.
Mot1-301 SUMO = yeast Mot1-301 growth rescue at high temperature, primary screen, SUMOylation pathway inhibitor project, S. cerevisiae, ATP luminescence, 38.5C. growth rescue, % at 18.8 µM. AID 2716, 2010. S. cerevisiae Mot1-301 growth rescue; percent above DMSO median, 100 means doubled. 320,000 tested, 1% active;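 active means every valid replicate shows activation above 250% relative to neutral control wells; inactive means the rest, any valid replicate at or below 250%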;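 further: OY570 slx delta 5 strain wells were the positive control but not used for scaling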
CHT PAM = CHT positive allosteric modulators, primary screen, cell-based, membrane potential dye, choline EC20. CHT-expressing cells; active compounds read high; LV-AA mutant CHT in HEK293 cells. High affinity choline transporter 1 (Homo sapiens), Q9GZV3. B-score at 10 µM. 310,000 tested, 0.49% active;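 active means initial fluorescence not abnormally high and integrated response B-score, plate-corrected, over 3 SD above library mean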
Target sequence (Q9GZV3 whole entry, looked up): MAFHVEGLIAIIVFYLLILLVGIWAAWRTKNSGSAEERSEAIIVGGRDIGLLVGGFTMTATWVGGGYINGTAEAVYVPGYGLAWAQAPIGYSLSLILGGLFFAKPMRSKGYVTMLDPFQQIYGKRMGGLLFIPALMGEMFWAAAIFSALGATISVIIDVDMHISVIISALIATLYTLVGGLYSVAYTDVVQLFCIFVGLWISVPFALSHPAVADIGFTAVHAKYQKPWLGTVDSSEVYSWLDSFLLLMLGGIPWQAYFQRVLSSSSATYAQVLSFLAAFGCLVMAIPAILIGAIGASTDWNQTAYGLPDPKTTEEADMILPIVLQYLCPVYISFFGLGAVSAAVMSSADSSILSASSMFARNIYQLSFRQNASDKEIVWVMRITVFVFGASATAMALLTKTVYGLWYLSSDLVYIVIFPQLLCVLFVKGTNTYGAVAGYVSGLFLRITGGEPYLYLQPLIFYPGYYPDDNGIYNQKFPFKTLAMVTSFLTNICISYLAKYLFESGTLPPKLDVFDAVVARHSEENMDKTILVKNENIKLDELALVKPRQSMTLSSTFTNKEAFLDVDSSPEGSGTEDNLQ
CHT block = inhibitors of human choline transporter CHT; High affinity choline transporter 1 (Homo sapiens), Q9GZV3; CHT-expressing cells, membrane potential dye, choline response; active compounds read low; B-score at 10 µM; 310,000 tested, 0.86% active;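 active means B-score over 3 SD under the library average, and starting fluorescence ratio not unusually high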;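 further: choline stimulus applied at its EC90 after an EC20 pre-addition; B-score computed on integrated fluorescence ratio after choline addition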
NALP1 yeast inh = NALP1 inflammasome inhibitors in reconstituted yeast, colorimetric, S. cerevisiae, triplicate retest; S. cerevisiae NALP1/ASC/caspase-1 growth, X-gal OD620, 72 h; inhibition, % at 10 µM; 280,000 tested, 0.61% active; in the data active means inhibition mostly above about 24%, no sharp cut-off; inactive means mostly below about 32%
NALP3 yeast inh = NALP3 inflammasome inhibitors in reconstituted yeast, primary screen, luminescence, uHTS; Yeast reconstituted NLRP3/ASC/caspase-1, beta-gal luminescence, 24 h; inhibition, % at 10 µM; 330,000 tested, 0.39% active;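 active means inhibition of 50% or more; inactive means inhibition below 50%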;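 further: plate controls were induced DMSO wells for no effect and uninduced yeast grown without galactose for full effect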
Bfl-1 A1 inh = caspase 3/7 activation in MEF A1-2A-BIM cells, primary screen, A1 inhibitor project, cell-based, luminescence, HTS | AID 2462, 2010 | caspase activation, % (no concentration beside the values) | Caspase-Glo 3/7 luminescence, 3 h; percent of clofoctol response, vehicle zero | 330,000 tested, 0.066% active;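 active means over half of replicate activation scores above 10%, or exactly half above 10 with the replicate mean above 10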
CHT block conf = CHT inhibitors, confirmation, cell-based, membrane potential dye, duplicate | AID 493221, 2011 | CHT-expressing cells, choline membrane potential dye; LV-to-AA substituted CHT, HEK293 cells | 2,400 tested, 70% active | CHT activity remaining % of control (active compounds read low), % at 10 µM | shares compounds with CHT block;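 active means choline transporter activity left, mean of duplicates at 10 µM, below buffer-only control mean minus 3 SD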;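 further: depolarization triggered by choline at its EC90 following an EC20 pre-addition; 0% = hemicholinium-3 full block and 100% = buffer-only control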
HEK293 MPD ctr = membrane potential effects in parental HEK293, counter-screen for CHT inhibitor project, cell-based, membrane potential dye; shares compounds with CHT block; AID 493222, 2011; 2,400 tested, 4% active; membrane potential ratio readout (active if shifted either direction beyond buffer ±3SD; no single direction) at 10 µM; choline response; active = decrease or increase beyond buffer ±3SD;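 further: parental cells lack the transporter so any hit is non-specific; ratio is peak minus trough fluorescence over baseline after EC90 choline challenge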
Numbers without * were called inactive; i = inactive; / = not tested or not shown.

SMILES	Mot1-301 SUMO	CHT PAM	CHT block	NALP1 yeast inh	NALP3 yeast inh	Bfl-1 A1 inh	CHT block conf	HEK293 MPD ctr
CCOC(=O)Cc1csc(NS(=O)(=O)c2ccc3c4c(cccc24)C(=O)N3CC)n1	100	i	-5*	8	11	0	46%*	i
C/C(Cl)=C\Cn1c(O)c(N=O)c2ccccc21	4	i	-7.1*	-16	16	2	51%*	i
Cc1ccc(C[n+]2ccccc2)cc1	1	i	i	/	1	0	/	/
O=C(NCCN1CCCC1)c1ccc(Cl)cc1	-15	i	i	-4	18	1	/	/
Cc1ccc(-c2nc(NCc3ccco3)c3ccccc3n2)cc1	298	i	i	32	8	-1	/	/
CCC(Oc1ccc(C)cc1)C(=O)Nc1ccc(S(=O)(=O)Nc2nccs2)cc1 (configuration not stated)	-16	i	-6.5*	13	17	-1	40%*	i
CC(NC(=O)c1ccc(Br)cc1)c1ccc2c(c1)CCCC2 (configuration not stated)	214	i	-9.7*	34	32	-1	i	i
Cc1ccc(-n2c(SCC(=O)N/N=C/c3c(C)nn(-c4ccccc4)c3C)nc3ccccc3c2=O)cc1	-9	i	i	-2	22	0	/	/
CCOC(=O)C1=C(N)OC2=C(C(=O)CC(C)(C)C2)C1c1ccc(C)s1 (configuration not stated)	2	i	i	-4	-11	0	/	/
O=C(COC(=O)c1ccccc1O)Nc1cccc(S(=O)(=O)N2CCCC2)c1	11	/	/	/	12	0	/	/
CCc1ccccc1NC(=O)CNC(=O)CNC(=O)Cc1ccccc1	/	/	/	/	18	/	/	/
Cc1cc(N2CCOCC2)nc2ccc(NC(=O)CCC(=O)N3CCC(C)CC3)cc12	-29	i	i	-24	23	0	/	/
CC(=O)O[C@H]1C[C@@]2(C)[C@@H](C[C@@H](O)[C@H]3[C@@]4(C)CC[C@@H](O)[C@@H](C)[C@@H]4CC[C@@]32C)/C1=C(\CCC=C(C)C)C(=O)O	0	i	i	/	6	0	/	/
CC1=NC(C)(C)Cc2ccccc21	10	i	-10*	12	3	0	20%*	i
Cc1ccc2cc3c(NS(=O)(=O)c4cccc5nonc45)nn(CC(C)C)c3nc2c1	-12	i	-6*	3	16	-1	64%*	i
C#CC[N+](CC)(CC)CC#Cc1ccccc1	-14	i	-7.7*	34	16	1	35%*	i
CC(C)=CCN1CCN(Cc2nc(-c3ccc(F)cc3)cs2)CC1CCO (configuration not stated)	/	i	-5.4*	-6	10	/	i	i

Source: PubChem
